From PubChem BioAssay (NCI) come the findings set out here.

About 83,000 compounds went through this panel and 20% of them were active in at least one assay; those are over-represented in the sample as a whole.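 A percent growth of 40 corresponds to 60% growth inhibition; 0 means no net growth; -100 means all cells died. Active threshold: below 10.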 Values without a mark were called inactive. Calls of active or inactive are those of the source.

This experiment deals with HL-60(TB) leukemia. In words: NCI-60 one-dose screen, 48 h (100 = growth as untreated, 0 = no growth, -100 = all killed). The note with it: 10 µM unless noted.
As for `O=C(Nc1cccc(C2=NCCN2)c1)c1ccc(N=Nc2ccc(C(=O)Nc3cccc(C4=NCCN4)c3)cc2)cc1`, the growth was 42.5%.
With `CC12CCC3C(CCC4CC(=O)/C(=C\O)CC43C)C1CCC(=O)O2` (stereo not given) the figure was 111%.
The value for `O=C(Nc1ccc(Cl)cc1)c1cc2cc(F)ccc2cc1O` was -4.75% (active).
The value for `O=c1c2c3c(sc2n2c(-c4cc(-c5ccccc5)nn4-c4ccccc4)nnc2n1Cc1ccccc1)CCCC3` was 50.7%.
As for `CCCCCc1cc[n+](CC(=O)c2ccc([N+](=O)[O-])cc2)cc1`, the growth was 102%.
With `Cc1cc(C)c(C=O)c(C)c1` the figure was 84.1%; with `NNc1c2ccccc2nc2ccccc12`, 9.09% (active); with `Nc1ncc(-c2ccc3ncnc(N4CCc5cc(F)c(Cl)cc54)c3c2)cc1C=O`, 2.72% (active).
Take `O=C(CCc1nnc(SCc2ccccc2)s1)c1nc2ccccc2[nH]1`: the growth was 92.3%.
The value for `O=C1NC(=O)/C(=C\c2ccco2)S1` was 74.2%; that for `COc1ccccc1/C=C1\COc2ccc(O)cc2C1=O` was 1.08% (active).
Consider `CN1CCN(Cc2ccc(NC(=O)c3cncc(C#Cc4cnc(N)c5ccc(C#N)cc45)c3)cc2C(F)(F)F)CC1`, for which the growth is -17% (active).
The value for `N#CC1=C(N)Oc2nc[nH]c(=O)c2C1c1cccs1` (stereo not given) was 98.8%.
With `Cc1cc(=O)oc2cc(O)cc(O)c12` the figure was 109%; with `CC(=Nc1ccccc1)C1=C(O)C(Cc2ccccc2)NC1=O` (stereo not given), -52.3% (active).
With `CCCCNc1ccc(-c2ccc(NCCCC)cc2)cc1` the figure was 45.4%; with `CCCCCCNC(=O)Oc1ccc(/C(=C(\C)c2ccccc2)c2ccc(OCCN(CC)CC)cc2)cc1`, 9.56% (active); with `COc1ccc(Cn2cc3c(c2-c2cc(OC)c(OC)c(OC)c2)CCc2c(CO)noc2-3)cc1`, -36.2% (active).
Take `CCCCCCn1c(-c2ccc(C(=O)O/N=C(\N)c3ccc(OC)cc3)cc2)nc(-c2ccccc2)c1-c1ccccc1`: the growth is -58% (active).
The value for `Nc1nc2ccc(-c3nc4ccc5[nH]ncc5c4c4c3CCC4)cc2s1` was 30.2%; that for `CC1(C)C2=C(C(=O)N1Cc1ccccc1)C(c1ccco1)N(C(=O)C1CCC1)CCN2` (stereo not given) was 99.1%; that for `Cc1cccc(C)c1NCc1nc(-c2ccccc2)n[nH]1` was 90.7%.
Take `Nc1cc(O)cc2cccnc12`: the growth is 98.5%.
The value for `CCOC(CNC(=O)c1cccc([N+](=O)[O-])c1)OCC` was 105%; that for `CN(C)c1ccc(/C=C\C2=[N+](C)c3ccccc3C2(C)C)cc1` was 22.9%.
